# Assay outcomes from PubChem BioAssay.
# TRb SRC2 PPI – qHTS for Inhibitors of the Interaction of Thyroid Hormone Receptor and Steroid Receptor Coregulator 2 | Thyroid hormone receptor beta (Homo sapiens), P10828 | TRbeta-SRC2 peptide binding, fluorescence polarization; receptor liganded with 1 µM T3 | Potency, µM (series often up to 106 µM), inactives show at the highest dose activity change, negative = inhibition, hits mostly inhibitors | 280,000 tested, 0.065% active | AID 1469, 2008;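 note: potency is the fitted concentration of half-maximal effect; plate controls were bound peptide for no effect and peptide without receptor for full effect; nearly all actives have a fitted effect of over 50% in size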
# Target sequence (P10828 whole entry, looked up): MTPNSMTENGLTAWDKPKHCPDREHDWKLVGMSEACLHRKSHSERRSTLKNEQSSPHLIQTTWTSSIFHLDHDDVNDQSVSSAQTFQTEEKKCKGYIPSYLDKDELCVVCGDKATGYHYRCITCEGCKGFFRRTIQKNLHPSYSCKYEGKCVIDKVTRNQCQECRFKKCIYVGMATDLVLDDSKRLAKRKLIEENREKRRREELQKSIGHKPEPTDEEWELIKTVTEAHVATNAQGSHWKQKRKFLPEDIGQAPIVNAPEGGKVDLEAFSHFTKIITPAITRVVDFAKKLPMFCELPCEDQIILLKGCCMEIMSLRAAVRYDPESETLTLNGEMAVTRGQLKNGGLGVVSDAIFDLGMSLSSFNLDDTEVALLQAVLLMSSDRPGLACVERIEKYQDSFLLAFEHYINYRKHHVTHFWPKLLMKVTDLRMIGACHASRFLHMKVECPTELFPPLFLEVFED
#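 Polarization signal, normalized between peptide-alone and full complex controls, measured compound effects on T3-liganded human TRb LBD (0.6 uM) binding 20 nM Texas Red SRC2 peptide after 5 hr.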
# NPSR antag – qHTS Assay for Antagonists of the Neuropeptide S Receptor: cAMP Signal Transduction; Q6W5P4; CHO-NPSR cells, cAMP TR-FRET, antagonist mode; Potency, µM (series often up to 38.3 µM), without a hit: at the top dose activity change, negative = inhibition, hits mostly inhibitors; 220,000 tested, 1% active; note: potency is the fitted concentration of half-maximal effect; % is set by controls: 0 for no effect and ±100 for the full control effect; nearly all actives have a fitted effect of over 50% in size
# TexasRed fluor – Total Fluorescence Counterscreen for Inhibitors of the Interaction of Thyroid Hormone Receptor and Steroid Receptor Coregulator 2. Potency, µM (top dose mostly 106 µM), inactives show top-dose fluorescence change, negative = quenching. 280,000 tested, 0.29% active. AID 1479, 2009. TRb/SRC2 Texas Red total fluorescence interference; active = well fitted curve in either direction with a large enough effect; inconclusive = small, poorly fitted or top-dose-only effect; note: potency is the fitted concentration of half-maximal effect; % is set by controls: 0 for no effect and ±100 for the full control effect
#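 Flags fluorescent or light-absorbing compounds by total fluorescence, S + 2P, at 555 nm excitation and 632 nm emission. Mixture: 20 nM Texas Red SRC2 peptide, 0.6 uM human TRb LBD, 1 uM T3, 5% DMSO; compound exposure 5 h at ambient temperature.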
# FBPA coupling cs – qHTS Assay for Inhibitors of Fructose-1,6-bisphosphate Aldolase from Giardia Lamblia: Coupling assay counterscreen; 290,000 tested, 0.67% active; activity change, negative = inhibition, % at 58.2 µM, hits read low; coupling enzyme system counterscreen, AmpLite Red fluorescence; in the data active = activity change below about -30%; note: % is set by controls: 0 for no effect and ±100 for the full control effect
#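 Activity here indicates interference with the coupling reaction, not aldolase inhibition. Compounds at 57.5 uM final met coupling enzymes for 10 min at RT; substrate and AmpLite Red detection followed, with a 525/598 nm fluorescence read after 20 min.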
# TCR act – Activators of T cell receptors: qHTS campaign | primary human leukocytes, anti-CD3, IL-2 HTRF, 48 h | Potency, µM (doses to about 9.22 µM), for the others: top-dose activation of IL-2 secretion, actives largely listed as activators | 330,000 tested, under 10 active | AID 504894, 2011; note: % of control where 0% means no effect
#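 IL-2 produced over 48 hr by a-CD3 bead-stimulated primary human leukocytes exposed to compounds was detected with a homogeneous time-resolved FRET immunoassay, 665nm acceptor signal after 320nm excitation.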
# TSHR antag – Antagonists of the Thyroid Stimulating Hormone Receptor: HTS campaign. TSHR-expressing cells, TSH-stimulated cAMP HTRF, 2 h; hits give low values. activity change, negative = inhibition, % at 11.5 µM. 330,000 tested, 0.2% active. AID 504810, 2011;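 active = activity change below a set negative limit, meaning inhibition stronger than a set level, cut at about -70% in these data; inconclusive = activity change between two set negative limits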; note: % is set by controls: 0 for no effect and ±100 for the full control effect
#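 TSHR-expressing cells were treated with compounds, then stimulated with TSH at EC80 (4nM final) for 2 hours at 37 deg C. Cellular cAMP was measured by HTRF competition between lysate cAMP and cAMP-d2 for a cryptate-labelled anti-cAMP antibody.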
# The depositor's hits bear a star; ? = inconclusive; . = not tested or not shown; ! = a repeat was not active; [ ] = another dose, or the depositor's remark. Rows were chosen to be rich in hits. Some 1% of all compounds tested hit in one or more screens of this group. Unless noted, calls come from the whole dose curve; as a rule, active = well fitted curve in the direction sought with a large enough effect; inconclusive = small, poorly fitted or top-dose-only effect, or another doubt; inactive = no such curve, though single readings can be large; an effect the other way counts as inactive or inconclusive.
SMILES,TRb SRC2 PPI,NPSR antag,TexasRed fluor,FBPA coupling cs,TCR act,TSHR antag
N#CC(C#N)=NNc1ccc([N+](=O)[O-])cc1,6%,4µM*,-4%,13,-1%,-76*
COCCNC(=O)Cn1cc(/C=C2\C(=O)NC(=O)N(c3ccccc3F)C2=O)c2ccccc21,.,.,.,5,-1%,2
CN1CCN(c2nc(Cl)ncc2F)CC1,11%,17%,0%,0,-4%,18
NCCc1cc(O)c(O)cc1O,40µM*!,.,4%,-57*,-3%,.
NC(Cc1cc(O)c(O)cc1O)C(=O)O (centres undefined),13%,?,11µM*[quencher],.,.,15
CCCCn1c(N)c(C(=O)OCCOC)c2nc3ccccc3nc21,5%,-22%,-4%,-21,15%,-6
CCCOc1nn(C(=O)NS(=O)(=O)c2ccccc2C(=O)OC)c(=O)n1C,-1%[201 µM],.,-4%[201 µM],.,.,.
O=C1NC(=O)N(c2ccccc2F)C(=O)/C1=C/c1ccc(Sc2nc3ccccc3[nH]2)o1,?,-27%,45µM*[fluorescent],6,-4%,1
CC(C)[C@@]1(NC(=O)[C@@H]2C[C@H]3c4cccc5[nH]cc(c45)C[C@@H]3N(C)C2)O[C@]2(O)[C@H]3CCCN3C(=O)CN2C1=O,1%[53 µM],.,-9%[53 µM],0,.,.
CCC1C=CC=CC[C@H](C)[C@@H](O)[C@](C)(O)C(=O)[C@@H](C)[C@H](O)[C@@H](C)C(=O)[C@H](C)[C@@H](O)[C@H](C)C=CC(=O)OC2[C@@H](C)C(CC1)OC1(CC[C@@H](C)C(C[C@H](C)O)O1)[C@@H]2C (some centres undefined),.,.,.,.,.,-80*
CC(C)[C@H](C(=O)O[C@H](C#N)c1cccc(Oc2ccccc2)c1)c1ccc(Cl)cc1,1%[201 µM],.,1%[201 µM],.,.,.
COc1cc2c(cc1O)C[C@H]1NCCc3cc4c(c-2c31)OCO4,-5%,-3%,-5%,-31*,8%,-17
C=CCN1C(=O)/C(=C/c2cccs2)C(=O)NC1=S,7%,13µM*,-7%,0,-8%[46.1 µM],29
Cc1ccc2c(c1N)C(=O)c1ccccc1C2=O,-26%[201 µM],.,18%[201 µM],.,6%,-24
Nc1cc2nc3ccccc3nc2cc1N,3%,18%[7.67 µM],-6%,-34*,-2%,-9
CN1CCN(c2ccc([N+](=O)[O-])c(NCC3CCCO3)c2)CC1 (centres undefined),-7%,9%[46.1 µM],-3%,-31*,0%[46.1 µM],14
Cc1cc(OC(=O)N(C)C)n(-c2ccccc2)n1,1%,-13%,-1%,3,-2%,7
CC(C)(C)c1nc(N2CCN(C(=O)c3ccco3)CC2)c2nnn(Cc3ccccc3Cl)c2n1,7%,10µM*,1%,-1,-1%,?
CCOC(=O)Cn1cc([N+](=O)[O-])nc1[N+](=O)[O-],4%,26%[46.1 µM],2%,-39*,-1%,0
CCOCCCn1c(N)c(C(=O)Nc2sc3c(c2C(=O)OC)CCCC3)c2nc3ccccc3nc21,7%,?,-2%,-45*,4%,-17
O=C1NC(=O)N(c2cccc(Cl)c2)C(=O)/C1=C\c1ccc(Sc2nc3ccccc3[nH]2)o1,?,-44%,22µM*[fluorescent],5,1%[46.1 µM],-6
Brc1c(Br)c(Br)c(Br)c(Br)c1Br,-4%[201 µM],.,-3%[201 µM],.,.,.
O=Cc1cccc(Oc2ccccc2)c1,5%[201 µM],.,-5%[201 µM],.,.,.
CC(=O)[O][Hg][c]1ccccc1,-8%[201 µM],.,3%[201 µM],-48*,.,.
O=C(/C=C/c1ccccc1)c1c(O)n(CCc2ccccc2)c(=O)[nH]c1=O,4%,13µM*,2%,-1,2%[46.1 µM],-10
SMILES,TRb SRC2 PPI,NPSR antag,TexasRed fluor,FBPA coupling cs,TCR act,TSHR antag
COc1cc(N2C(=O)CC(=O)NC2=O)cc(OC)c1OC,.,.,.,-1,.,-130*
CCOP(=O)(O)C(N)=O,-9%[201 µM],.,-26%[201 µM],.,.,.
CC(C)c1ccc(N2C(=O)NC(=O)/C(=C\C=C\c3ccco3)C2=O)cc1,14%,4µM*,4%,4,6%,-18
O=C1NC(=O)N(c2ccccc2)C(=O)/C1=C/c1ccoc1,-11%,0%,8%,1,-2%,6
Cc1cccc2c3c(ccc12)C1=C(C(=O)C3=O)[C@@H](C)CO1,2%,.,-7%,-42*,.,.
CC(C)C[C@H]1C(=O)N2CCCC2[C@]2(O)O[C@](NC(=O)[C@@H]3C=C4c5cccc6[nH]cc(c56)CC4N(C)C3)(C(C)C)C(=O)N12 (some centres undefined),-9%,?,28%,-38*,4%,-10
Clc1ccc([C@]2(Cn3cncn3)C[C@@H](Br)CO2)c(Cl)c1,-1%[201 µM],.,-1%[201 µM],.,.,.
COC(=O)C1=C(c2ccc(-c3ccccc3)c(F)c2)C[C@@H]2CC[C@H]1N2C(=O)NCCc1ccccc1,.,.,.,.,-3%,-71*
COC(=O)C1=C(c2ccc(-c3ccccc3)c(F)c2)C[C@@H]2CC[C@H]1N2C(=O)NCCNC(C)=O,.,.,.,.,2%,-11
O=C(c1ccc2nc(-c3ccco3)c(-c3ccco3)nc2c1)N1CCC2(CC1)OCCO2,-7%,-21%[46.1 µM],-22%,-45*,2%,1
O=C1C=Cc2ccccc2C1=O,?,-9%,?,-82*,.,-9
CC1(C)[C@H](C(=O)O[C@H](C#N)c2cccc(Oc3ccccc3)c2)[C@@H]1/C=C(\Cl)C(F)(F)F,3%[201 µM],.,1%[201 µM],.,.,.
CCC(CO)NC(=O)[C@@H]1C=C2c3cccc4[nH]cc(c34)C[C@H]2N(C)C1 (some centres undefined),2%,-6%[46.1 µM],-1%,.,.,.
